Results filed as inconclusive are left out. Calls of active or inactive are those of the source. Unless noted, calls come from the whole dose curve; as a rule, active = well fitted curve in the direction sought with a large enough effect; inconclusive = small, poorly fitted or top-dose-only effect, or another doubt; inactive = no such curve, though single readings can be large; an effect the other way counts as inactive or inconclusive. Some results are limits rather than exact numbers.

Assay [1] is described as follows: AP1 Signaling Pathway (AID 357; active = well fitted curve in either direction with a large enough effect, not every such curve was filed as active;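 note: ME-180 reporter cells stimulated with EGF at its EC50 level; % is set by controls: 0 for no effect and ±100 for the full control effect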). In a few lines: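 First, ME-180 AP-1-bla cells were cultured overnight at 37 °C in low-serum Opti-MEM. Next, titrated compounds with EC50 EGF were incubated 5 hours. Finally, CCF4 was added for 2.5 hours and the 460/530 nm ratio recorded.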
A short description of assay [2]: NFAT Signaling Pathway (AID 444; active = well fitted curve in either direction with a large enough effect, not every such curve was filed as active;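 note: carbachol stimulus at about its EC50 of 1 µM final; % is set by controls: 0 for no effect and ±100 for the full control effect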). The following applies: Jurkat NFAT-bla M1, carbachol, beta-lactamase ratio, 5 h; at 17.2 µM (top of the series) unless noted. A digest of the protocol:
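Jurkat cells with NFAT-driven β-lactamase reporter and co-expressed M1 receptor, stimulated with carbachol (final 1 uM, ~EC50), compound titration, 5 h at 37 °C. CCF4 loaded 1 h at RT; 460/530 nm ratio gave %activity and AC50.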

A short description of assay [3]: Stat Signaling Pathway (AID 446; active = well fitted curve in either direction with a large enough effect, not every such curve was filed as active;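 note: ME-180 cervical cancer cells given 40 pM IL-6 alongside compound; SIE-controlled beta-lactamase reporter measured as 460/530 nm FRET emission ratio; % is set by controls: 0 for no effect and ±100 for the full control effect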). In a few lines:
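Overnight-plated ME-180 cells bearing a STAT Inducible Element beta-lactamase reporter; 5 h co-exposure to compound and 40 pM IL-6; values normalized to 300 pM IL-6 and 125 nM JAK inhibitor controls.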

Assay [4] concerns the target Glucocorticoid receptor (Homo sapiens) (UniProt P04150). Put plainly: GR-GFP Redistribution (AID 450;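 active = compounds whose dose series gives a full or clear partial fitted curve of increased nuclear translocation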; note: potency is the fitted concentration of half-maximal effect). The note with it: U2OS GR-GFP nuclear translocation, laser cytometry, 2 h.
Assay [5] has the same target. Put plainly: GR-EFC Redistribution (AID 451; calls by dose curve; note: potency is the fitted concentration of half-maximal effect). The following applies: CHO-K1 GR-EFC translocation, beta-gal luminescence, 2 h. In a few lines: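 CHO-K1 cells expressing nuclear EA and GR-ED fragments of b-gal; compounds titrated up to 46 uM final, 2 h at 37 C. GR nuclear translocation read as complemented b-gal luminescence after 1 h RT detection.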
The target in assay [6] is Mitogen-activated protein kinase 10 (Mus musculus) (UniProt Q61831). The experiment in a line: JNK3 AlphaScreen Assay (AID 530; active = well fitted curve in either direction with a large enough effect, not every such curve was filed as active;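 note: kinase came from lysate of stimulated human HepG2 cells; signal reports phosphorylation of biotinylated GST-cJun 1-79 at Ser73 with 10 µM ATP; % is set by controls: 0 for no effect and ±100 for the full control effect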). In a few lines: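 HepG2 lysate (IL-1b/TNFa pre-activated) + biotin-GST-cJun 1-79 + anti-pSer73 cJun; cpd titration, 15 min RT; ATP 10 uM start; Tris pH 7.6, MgCl2, DTT, vanadate; beads in EDTA buffer; AlphaScreen.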
Assay [7] addresses 3',5'-cyclic-AMP phosphodiesterase 4B (Homo sapiens) (UniProt Q07343). Put plainly: qHTS Assay for Inhibitors of PDE-IV (AID 607; active = well fitted activation curve with a large enough effect in the main read-out, with a control signal flat, not every such curve was filed as active; note: % of control where 0% means no effect). In a few lines: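 Live HEK293 cells with a modified cyclic nucleotide-gated (CNG) channel report intracellular cAMP via membrane-potential dye fluorescence (ex 535/em 590 nm). Endogenous PDE-IV was targeted. Compounds were tested at up to 22.9 uM final; RO 20-1724 100 uM served as control.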

Assay [8] is described as follows: qHTS Assay for Lipid Storage Modulators (AID 1519; calls by dose curve). The note with it: Drosophila S3 cells, BODIPY lipid droplet/cell ratio, laser cytometry, cells loaded with oleic acid. A digest of the protocol: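 Cells seeded at 5,000 per well were treated with compounds over a concentration series and loaded with oleic acid (400 uM, as added). Lipid droplet fluorescence (488 nm excitation, 500-530 nm channel) was read by laser-scanning cytometry and normalized to 20 uM Triacsin C.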
(Quantitative high-throughput screening tests each substance at several concentrations.)

Assay [9] addresses ATP-dependent 6-phosphofructokinase (Trypanosoma brucei brucei) (UniProt O15648). The experiment in a line: qHTS Assay to Find Inhibitors of T. brucei phosphofructokinase: hit validation (AID 492961). A digest of the protocol: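 Compounds titrated; %activity normalized to 0x and 1x enzyme controls, curve-fitted. Readout: ADP-Glo luminescence after 45 min room-temperature reaction of 1.25 nM PFK, 0.1 mM ATP, 0.5 mM F6P, pH 8.0.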

For assay [10], the target named is Luciferin 4-monooxygenase (Photinus pyralis) (UniProt P08659). The experiment in a line: Biochemical firefly luciferase enzyme assay for NPC (AID 624030).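 Note: purified P. pyralis luciferase at 10 nM with luciferin and ATP substrate; 0% = DMSO and -100% = full luciferase inhibition by PTC124 control; nearly all actives have a fitted effect of over 70% in size.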 In a few lines:
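Purified P. pyralis luciferase at 10 nM in 50 mM Tris Acetate (final), luminescence read within 5 minutes of enzyme addition to compounds. Activity normalised to PTC124 versus DMSO; concentration-response curves classed by r2, magnitude and activity.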

The target of assay [11] is Ubiquitin carboxyl-terminal hydrolase 1 (Homo sapiens) (UniProt O94782). The experiment in a line: Inhibitors of USP1/UAF1: Pilot qHTS (AID 504865).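 Note: rhodamine fluorescence freed from ubiquitin-rhodamine substrate followed over time; top concentration of the series differs between compounds; % is set by controls: 0 for no effect and ±100 for the full control effect; nearly all actives have a fitted effect of over 35% in size.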 A digest of the protocol:
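1nM USP1/UAF1 + cpd, 15 min RT; start w/ Ub-Rho 150nM final; kinetic FL 480/540 nm, 6 reads q60 s. Buffer 50mM HEPES pH 7.8, 0.5mM EDTA, 1mM TCEP, 0.01% Tween-20, 0.1 mg/ml BSA.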

The nature of assay [12]: qHTS profiling for inhibitors of Plasmodium falciparum proliferation (AID 504749).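 For activity, negative = inhibition: 0% = DMSO vehicle and full inhibition = artemisinin control.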 For all read-outs here: nearly all actives have a fitted effect of over 60% in size. Note: potency is the fitted concentration of half-maximal effect. The following applies: P. falciparum in erythrocytes, SYBR Green DNA, 72 h; for activity, negative = inhibition: at 12.8 µM (top of the series). A digest of the protocol: (§1)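 SYBR Green fluorescence (ex 485 nm, em 535 nm) reports parasite DNA after 72 h compound exposure of infected red cells at 0.3% parasitemia, 2.5% hematocrit; signal normalized to 0.29 uM artemisinin and vehicle wells.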

Another assay deals with C2A. Described as above. The note with it: P. falciparum in erythrocytes, SYBR Green DNA, 72 h; series mostly up to 12.8 µM. In a few lines:
as §1

The subject of the next assay is CP217. The assay is described as above. The note with it: P. falciparum in erythrocytes, SYBR Green DNA, 72 h; series mostly up to 12.8 µM. In a few lines: as §1
The subject of the next assay is CP238. The assay is described as above. The note with it: P. falciparum in erythrocytes, SYBR Green DNA, 72 h; series mostly up to 12.8 µM. A digest of the protocol: as §1
For a further assay, the system named is CP250. The assay is described as above. The following applies: P. falciparum in erythrocytes, SYBR Green DNA, 72 h; series mostly up to 12.8 µM. In a few lines:
as §1

A further assay has as its system CP252. The assay is described as above. The following applies: P. falciparum in erythrocytes, SYBR Green DNA, 72 h; series mostly up to 12.8 µM. A digest of the protocol: as §1
The test system of a further assay is FAB9. The assay is described as above. The following applies: P. falciparum in erythrocytes, SYBR Green DNA, 72 h; series mostly up to 12.8 µM. A digest of the protocol: as §1
Another assay has as its system HB3. The assay is described as above. The note with it: P. falciparum in erythrocytes, SYBR Green DNA, 72 h; series mostly up to 12.8 µM. In a few lines: as §1
The test system of a further assay is SC27B. The assay is described as above. The following applies: P. falciparum in erythrocytes, SYBR Green DNA, 72 h; series mostly up to 12.8 µM. In a few lines:
as §1

Where [13] appears, read: measured here: cell count channel max response.
Setting [14] is: measured here: lipid channel max response.

Chain of 3',5'-cyclic-AMP phosphodiesterase 4B (Homo sapiens) (Q07343 whole entry, looked up): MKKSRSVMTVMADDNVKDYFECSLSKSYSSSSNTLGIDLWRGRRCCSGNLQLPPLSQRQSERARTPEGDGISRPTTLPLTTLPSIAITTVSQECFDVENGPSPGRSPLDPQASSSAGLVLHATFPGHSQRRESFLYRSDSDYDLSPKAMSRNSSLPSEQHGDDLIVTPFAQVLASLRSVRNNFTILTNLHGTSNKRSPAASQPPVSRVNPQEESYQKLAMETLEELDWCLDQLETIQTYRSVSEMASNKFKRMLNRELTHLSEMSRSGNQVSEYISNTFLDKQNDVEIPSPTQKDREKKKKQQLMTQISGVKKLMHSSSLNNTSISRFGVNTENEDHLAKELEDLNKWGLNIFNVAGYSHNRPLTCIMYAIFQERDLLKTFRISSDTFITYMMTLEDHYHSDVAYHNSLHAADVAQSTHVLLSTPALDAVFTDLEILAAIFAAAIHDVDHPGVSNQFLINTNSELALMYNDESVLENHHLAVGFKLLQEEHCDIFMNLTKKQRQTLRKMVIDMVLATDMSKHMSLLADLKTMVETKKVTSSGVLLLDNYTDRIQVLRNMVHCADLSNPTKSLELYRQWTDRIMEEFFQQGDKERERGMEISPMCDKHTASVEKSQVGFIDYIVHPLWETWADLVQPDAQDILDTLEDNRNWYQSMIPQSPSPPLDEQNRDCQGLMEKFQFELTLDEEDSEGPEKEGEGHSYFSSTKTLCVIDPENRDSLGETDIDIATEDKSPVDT
Chain of Glucocorticoid receptor (Homo sapiens) (P04150 whole entry, looked up, the tested form may be a part): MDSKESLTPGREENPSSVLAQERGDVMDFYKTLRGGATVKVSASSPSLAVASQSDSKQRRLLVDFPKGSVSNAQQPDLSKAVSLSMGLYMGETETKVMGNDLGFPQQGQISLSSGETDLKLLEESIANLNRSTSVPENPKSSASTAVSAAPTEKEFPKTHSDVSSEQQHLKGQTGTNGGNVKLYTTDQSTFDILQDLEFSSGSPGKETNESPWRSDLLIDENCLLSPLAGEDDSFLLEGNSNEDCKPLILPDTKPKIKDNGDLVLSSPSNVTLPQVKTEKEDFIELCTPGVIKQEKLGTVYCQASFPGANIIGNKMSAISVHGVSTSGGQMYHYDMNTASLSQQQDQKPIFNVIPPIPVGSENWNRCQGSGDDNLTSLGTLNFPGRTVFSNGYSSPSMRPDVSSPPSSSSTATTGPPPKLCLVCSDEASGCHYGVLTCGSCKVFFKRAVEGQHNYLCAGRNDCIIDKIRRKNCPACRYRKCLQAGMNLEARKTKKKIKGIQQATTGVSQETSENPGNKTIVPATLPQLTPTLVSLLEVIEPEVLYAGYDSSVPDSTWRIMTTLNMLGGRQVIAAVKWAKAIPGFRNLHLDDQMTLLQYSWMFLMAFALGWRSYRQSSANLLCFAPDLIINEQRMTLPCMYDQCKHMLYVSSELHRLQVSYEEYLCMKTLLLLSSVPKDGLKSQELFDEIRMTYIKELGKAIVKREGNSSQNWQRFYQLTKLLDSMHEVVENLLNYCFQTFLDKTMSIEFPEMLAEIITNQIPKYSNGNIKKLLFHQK
Chain of Luciferin 4-monooxygenase (Photinus pyralis) (P08659 whole entry, looked up): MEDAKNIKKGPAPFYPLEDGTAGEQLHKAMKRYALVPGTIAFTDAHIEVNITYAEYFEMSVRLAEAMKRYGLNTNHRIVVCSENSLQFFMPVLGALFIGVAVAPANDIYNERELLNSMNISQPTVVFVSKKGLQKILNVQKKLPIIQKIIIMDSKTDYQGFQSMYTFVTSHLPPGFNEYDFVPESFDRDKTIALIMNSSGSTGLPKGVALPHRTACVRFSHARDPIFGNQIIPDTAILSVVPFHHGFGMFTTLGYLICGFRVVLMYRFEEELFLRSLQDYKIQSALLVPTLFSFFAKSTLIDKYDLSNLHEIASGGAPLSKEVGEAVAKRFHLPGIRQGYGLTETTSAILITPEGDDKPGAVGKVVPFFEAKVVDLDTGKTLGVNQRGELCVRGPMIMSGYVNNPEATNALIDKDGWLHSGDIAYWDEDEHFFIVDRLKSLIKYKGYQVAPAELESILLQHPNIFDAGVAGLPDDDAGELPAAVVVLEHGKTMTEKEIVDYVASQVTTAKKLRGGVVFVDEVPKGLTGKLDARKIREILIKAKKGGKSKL
Chain of Ubiquitin carboxyl-terminal hydrolase 1 (Homo sapiens) (O94782 whole entry, looked up): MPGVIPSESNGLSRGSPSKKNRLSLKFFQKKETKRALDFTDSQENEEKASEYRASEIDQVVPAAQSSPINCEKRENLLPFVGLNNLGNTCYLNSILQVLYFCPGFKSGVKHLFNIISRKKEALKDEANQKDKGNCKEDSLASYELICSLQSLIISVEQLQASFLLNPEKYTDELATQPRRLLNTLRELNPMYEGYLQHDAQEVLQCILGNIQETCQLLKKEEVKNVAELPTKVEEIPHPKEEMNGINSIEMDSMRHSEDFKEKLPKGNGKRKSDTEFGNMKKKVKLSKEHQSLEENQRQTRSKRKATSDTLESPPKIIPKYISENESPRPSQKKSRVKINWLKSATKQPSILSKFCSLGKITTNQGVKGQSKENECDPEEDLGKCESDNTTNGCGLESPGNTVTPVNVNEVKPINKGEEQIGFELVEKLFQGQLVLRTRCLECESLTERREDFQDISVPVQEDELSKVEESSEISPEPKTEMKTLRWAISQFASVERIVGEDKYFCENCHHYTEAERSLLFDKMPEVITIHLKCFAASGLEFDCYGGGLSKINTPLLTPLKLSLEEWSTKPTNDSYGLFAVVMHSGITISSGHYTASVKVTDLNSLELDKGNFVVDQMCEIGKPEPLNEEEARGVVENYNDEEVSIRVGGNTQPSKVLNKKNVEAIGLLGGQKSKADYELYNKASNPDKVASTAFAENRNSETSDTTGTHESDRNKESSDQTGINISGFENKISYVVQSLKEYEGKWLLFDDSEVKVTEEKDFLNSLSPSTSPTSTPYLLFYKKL
Chain of ATP-dependent 6-phosphofructokinase (Trypanosoma brucei brucei) (O15648 whole entry, looked up): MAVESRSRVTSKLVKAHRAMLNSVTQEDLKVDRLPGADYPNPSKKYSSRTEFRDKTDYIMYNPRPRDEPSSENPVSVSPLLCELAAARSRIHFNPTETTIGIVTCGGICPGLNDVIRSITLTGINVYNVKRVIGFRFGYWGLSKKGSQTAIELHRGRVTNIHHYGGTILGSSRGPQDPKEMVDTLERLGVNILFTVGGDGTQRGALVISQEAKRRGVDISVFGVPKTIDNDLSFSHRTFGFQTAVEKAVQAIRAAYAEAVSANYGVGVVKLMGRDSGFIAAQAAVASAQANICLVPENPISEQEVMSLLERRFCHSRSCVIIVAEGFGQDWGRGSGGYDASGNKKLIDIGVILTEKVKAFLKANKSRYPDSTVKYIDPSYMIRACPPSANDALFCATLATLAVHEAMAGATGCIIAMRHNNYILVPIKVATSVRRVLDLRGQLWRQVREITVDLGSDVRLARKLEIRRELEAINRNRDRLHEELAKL

Turning to `CS(=O)(=O)c1ccc([C@H](O)[C@H](CF)NC(=O)C(Cl)Cl)cc1`, the molecule was called inactive in assay [1], in [3], in assay [7] and in assay [9]. The values for the activity change, negative = inhibition in assay [2] and in [8] (at 25.7 µM (top of the series)) were 1.9% (inactive) and 1.06% (inactive), respectively. The Potency in assay [4] and in [5] was > 20.6 µM (inactive) in each case. For the same molecule, the Potency result in assay [6] and in assay [10] was “inactive” in each case. Besides, the max response in [8] (setting [13]) stood at 1.07%; in assay [8] (setting [14]) it was 2.55%.
Consider `CC(=C(CCOP(=O)(O)O)SC(=O)c1ccccc1)N(C=O)Cc1cnc(C)nc1N`, for which the molecule was called inactive in assay [1], in [3], in [7] and in assay [9]. The activity change, negative = inhibition was 2.39% (inactive) in assay [2] and 0.981% (inactive) in assay [8] (at 25.7 µM (top of the series)). Moreover, the Potency in [4] and in [5] was > 20.6 µM (inactive) throughout. The Potency result (in assay [6]; in [11]; in assay [10]; with C2A; in the assay with CP217; in the assay with CP238) was “inactive” in each case. The Potency entry with CP250, in the assay with CP252, in the assay with FAB9, in the assay on HB3 and with SC27B was “inactive” in each case. Besides, the max response in assay [8] (setting [13]) is -3.81%; in [8] (setting [14]) it was -2.64%. Further, the activity, negative = inhibition in [12] (parasite line A) is -4.37% (inactive); in [12] (parasite line B) it was 20.3% (inactive).
Consider `C#C[C@]1(O)CC[C@@H]2[C@H]3CCC4=Cc5oncc5C[C@]4(C)[C@@H]3CC[C@@]21C`, for which the molecule was classed as inactive in [1] and in [3]. Besides, the Potency in assay [4] and in assay [5] was > 20.6 µM (inactive) in each case. Also, the Potency result in [6] and in assay [11] was “inactive” throughout. In addition, the activity change, negative = inhibition in assay [8] (at 25.7 µM (top of the series)) is -2.17% (inactive). Further, the values for the max response in [8] (setting [13]) and in assay [8] (setting [14]) were -23.2% and -23.4%, respectively.
Take `CN1CCCN([C@@H](c2ccccc2)c2ccc(Cl)cc2)CC1`: the molecule was called inactive in assay [1] and in [3]. Besides, the Potency in assay [4] and in [5] was > 20.6 µM (inactive) throughout. The Potency entry in assay [6] and in [11] was “inactive” each time. The activity change, negative = inhibition in [8] (at 25.7 µM (top of the series)) was -4.42% (inactive). For the same molecule, the max response in assay [8] (setting [13]) amounted to 4.14%; in assay [8] (setting [14]), 1.38%.
As to `CN1CCC2(CC1)CCN(C(=O)c1ccncc1)CC2`, the call in [1], in assay [3] and in assay [7] was inactive. For the same molecule, the Potency in [5] was > 46 µM (inactive). Further, the Potency result in assay [6] is “inactive”. In [8] (at 57.5 µM (top of the series)), the activity change, negative = inhibition was -3.65% (inactive). For the same molecule, the results for the max response in assay [8] (setting [13]) and in assay [8] (setting [14]) were 10.6% and 6.89%, respectively.
As to `O=C(N/N=C\c1ccc([N+](=O)[O-])o1)c1ccc(O)cc1`, the call in [1], in [3] and in assay [7] was inactive. Moreover, the activity change, negative = inhibition was 1.26% (inactive) in assay [2] and -1.38% (inactive) in assay [8] (at 25.7 µM (top of the series)). The Potency in [4] is > 20.6 µM (inactive); in [5], > 20.6 µM (inactive); in assay [12] (parasite line A) it was 1.41 µM (active); in assay [12] (parasite line B), 2.82 µM (active); in the assay with C2A, 3.16 µM (active); with CP217, 3.55 µM (active). The Potency was 3.16 µM (active) in the assay with CP238; 3.16 µM (active) in the assay on CP250; 3.16 µM (active) with CP252; 3.16 µM (active) in the assay on FAB9; 3.55 µM (active) in the assay on HB3; 3.55 µM (active) with SC27B. In addition, the Potency entry in assay [6] and in [10] was “inactive” in each case. The results for the max response in [8] (setting [13]) and in [8] (setting [14]) were -7.99% and -11.6%, respectively.

The values are drawn from PubChem BioAssay (NCATS).
